From PubChem BioAssay (NCATS)
Results filed as inconclusive are left out. Where a call stands in place of a potency, no number is given. Activity calls are given as the source filed them. Calls come from the whole dose curve; as a rule, active = well fitted curve in the direction sought with a large enough effect; inconclusive = small, poorly fitted or top-dose-only effect, or another doubt; inactive = no such curve, though single readings can be large; an effect the other way counts as inactive or inconclusive.

Key:
[1] = biological target: Aldehyde dehydrogenase, mitochondrial (Homo sapiens) (UniProt P05091); assay: qHTS for Inhibitors of the Aldehyde Dehydrogenase Family (ALDH2) Primary screen (AID 2061308); note: nearly all actives have a fitted effect of over 55% in size
[2] = biological target: Retinaldehyde dehydrogenase 3 (Homo sapiens) (UniProt P47895); assay: qHTS for Inhibitors of the Aldehyde Dehydrogenase Family (ALDH1A3) Primary screen (AID 2061315)
[3] = biological target: Aldehyde dehydrogenase 1A1 (Homo sapiens) (UniProt P00352); assay: qHTS for Inhibitors of the Aldehyde Dehydrogenase Family (ALDH1A1) Confirmatory screens (AID 2061316); note: nearly all actives have a fitted effect of over 65% in size; note: potency is the fitted concentration of half-maximal effect

SMILES | Potency [1] | Potency [2] | Potency [3]
CC1=C(C(=O)Nc2ccon2)C(c2ccccc2Br)N=C(Nc2nc3ccccc3o2)N1 (centres undefined) | inactive | inactive | –
Cc1cc(C)nc(NC(=S)N2CCN(C3=Nc4ccccc4Oc4ccccc43)CC2)c1 | inactive | inactive | –
CCC(=O)NC(c1cccs1)c1ccc2cccnc2c1O (centres undefined) | inactive | inactive | –
CN(C)c1cccc(N2CCN(c3nn4c(=O)c5ccccc5nc4s3)CC2)c1 | inactive | inactive | 10.1 µM (active)
Cc1c(C(O)(c2ccccc2)c2ccccc2)[n+]2ccccc2n1C | inactive | inactive | –
CCC(=O)Nc1ccc(OCc2cc(C3Nc4ccccc4C(=O)N3Cc3ccccc3)ccc2OC)cc1 (centres undefined) | inactive | inactive | inactive
Fc1ccc(NC(=S)Nc2nnc(-c3ccncc3)s2)cc1C(F)(F)F | inactive | inactive | 5.04 µM (active)
NC(=O)c1ccc(-c2noc(-c3ccccc3F)n2)cc1 | inactive | inactive | –
O=C1CCCC2=C1C1(CCCC1)N=C(Nc1nc3ccccc3n1Cc1ccccc1)N2 | inactive | inactive | –
Cc1ccc(NS(=O)(=O)c2ccc3c(c2)n(C)c(=O)n3C)cc1C | inactive | inactive | –
CCOC(=O)c1cccc(NS(=O)(=O)c2ccc(NC(=O)Cc3ccc(Cl)c(Cl)c3)cc2)c1 | inactive | inactive | –
COc1cnc(-c2ccc(Cn3c(CC(C)(C)C(=O)O)c(SC(C)(C)C)c4cc(OC[C@@H]5Cc6ccccc6N5C(C)=O)ccc43)cc2)nc1 | inactive | inactive | –
COc1ccc(C2c3c(ncn(CCN4CCOCC4)c3=N)Oc3ccc4ccccc4c32)cc1 (centres undefined) | inactive | inactive | –
